The panel holds about 83,000 compounds, 20% with a hit somewhere; the sample as a whole holds those more often.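 Method: cells in 96-well plates; compound added at one concentration; 48 h incubation; percent growth measured; values under 10 scored active.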 Unmarked numbers belong to inactive results. Activity calls are given as the source filed them.

Among the test systems are DU-145 prostate; K-562 leukemia; MALME-3M melanoma; MDA-MB-231 breast; RXF 393 renal; SF-268 CNS; SF-539 CNS; UACC-257 melanoma; M14 melanoma; HCT-15 colon; HT29 colon; SNB-75 CNS; SNB-19 CNS; U251 CNS; PC-3 prostate; SK-MEL-5 melanoma; UACC-62 melanoma; LOX IMVI melanoma; SK-MEL-28 melanoma.
Common to all, as to assay: NCI-60 one-dose screen, 48 h (100 = growth as untreated, 0 = no growth, -100 = all killed)
Common to all, as to conditions: 10 µM unless noted

Regarding `O=C(CS)OCC(COC(=O)CS)(COC(=O)CS)COC(=O)CS`, the growth is 95.3% in the assay on DU-145 prostate; 34.3% in the assay with K-562 leukemia; 89.6% with MALME-3M melanoma; 104% in the assay with MDA-MB-231 breast; 98.8% in the assay on RXF 393 renal; 82.7% with SF-268 CNS. Further, the growth was 98.4% in the assay on SF-539 CNS; 59.3% in the assay on UACC-257 melanoma; 18.1% in the assay on M14 melanoma; 85% in the assay on HCT-15 colon; 98.9% in the assay with HT29 colon; 74.5% in the assay on SNB-75 CNS. Also, the growth is 119% in the assay on SNB-19 CNS; 103% in the assay on U251 CNS; 83.4% in the assay with PC-3 prostate; 102% in the assay on SK-MEL-5 melanoma; 67.9% in the assay on UACC-62 melanoma; 70.5% in the assay with LOX IMVI melanoma. Also, the growth in the assay with SK-MEL-28 melanoma is 90.1%.

Take `COS(=O)(=O)CCN(CCOS(C)(=O)=O)S(C)(=O)=O`: the growth with DU-145 prostate is 105%; with K-562 leukemia, 76%; in the assay on MALME-3M melanoma, 98.9%; in the assay with MDA-MB-231 breast it was 109%; in the assay with RXF 393 renal, 105%; with SF-268 CNS it was 107%. In addition, the growth in the assay on SF-539 CNS is 91.2%; in the assay on UACC-257 melanoma, 82.6%; with M14 melanoma, 94.3%; in the assay with HCT-15 colon, 95.4%; with HT29 colon, 85.4%; in the assay with SNB-75 CNS, 90.4%. Further, the growth is 107% with SNB-19 CNS; 96.8% with U251 CNS; 94.8% with PC-3 prostate; 104% in the assay with SK-MEL-5 melanoma; 102% in the assay with UACC-62 melanoma; 96.5% in the assay on LOX IMVI melanoma. In addition, the growth in the assay on SK-MEL-28 melanoma is 99.1%.

In the case of `Cn1c(=O)c2c3c(oc2c2ccccc21)C(=O)c1ccccc1C3=O`, the growth was 91% in the assay on DU-145 prostate; 68.8% in the assay on K-562 leukemia; 113% in the assay with MALME-3M melanoma; 11.5% with MDA-MB-231 breast; 101% in the assay with RXF 393 renal; 95.3% in the assay with SF-268 CNS. Also, the growth in the assay with SF-539 CNS is 97.2%; with UACC-257 melanoma, 106%; with M14 melanoma, 85.6%; with HCT-15 colon, 85%; in the assay with HT29 colon, 73.7%; with SNB-75 CNS, 64.4%. For the same molecule, the growth was 93.3% in the assay on SNB-19 CNS; 90.2% in the assay on U251 CNS; 64.4% in the assay on PC-3 prostate; 76.9% in the assay on SK-MEL-5 melanoma; 77% in the assay with UACC-62 melanoma; 76.6% with LOX IMVI melanoma. The growth with SK-MEL-28 melanoma is 112%.

`Brc1ccccc1Cn1c(-c2cncs2)nc2ccccc21`: the growth in the assay with DU-145 prostate is 98.4%; in the assay on K-562 leukemia, 74.6%; with MALME-3M melanoma, 98%; in the assay on MDA-MB-231 breast, 71.2%; in the assay on RXF 393 renal it was 97.6%; in the assay on SF-268 CNS, 92.1%. Besides, the growth is 88.5% in the assay with SF-539 CNS; 96% in the assay with UACC-257 melanoma; 92.9% with M14 melanoma; 82.8% in the assay on HCT-15 colon; 80.7% in the assay on HT29 colon; 53% in the assay on SNB-75 CNS. Further, the growth was 84.6% in the assay with SNB-19 CNS; 84.8% in the assay on U251 CNS; 57.2% with PC-3 prostate; 76.2% in the assay on SK-MEL-5 melanoma; 70.1% in the assay with UACC-62 melanoma; 75.8% in the assay on LOX IMVI melanoma. In addition, the growth with SK-MEL-28 melanoma is 104%.

For `COc1ccc(C(=O)C(C#N)c2cc(OC)c(OC)c(OC)c2)cc1` (configuration not stated), the growth with DU-145 prostate was 114%; in the assay on K-562 leukemia it was 98.1%; in the assay on MALME-3M melanoma it was 106%; in the assay with MDA-MB-231 breast it was 115%; with RXF 393 renal it was 103%; with SF-268 CNS it was 114%. For the same molecule, the growth in the assay with SF-539 CNS was 93.8%; in the assay on UACC-257 melanoma, 97.4%; with M14 melanoma it was 102%; in the assay with HCT-15 colon, 102%; in the assay with HT29 colon it was 99.2%; with SNB-75 CNS, 90.7%. The growth in the assay with SNB-19 CNS is 108%; in the assay with U251 CNS, 98.2%; in the assay on PC-3 prostate, 99%; with SK-MEL-5 melanoma, 102%; in the assay with UACC-62 melanoma, 105%; in the assay on LOX IMVI melanoma it was 97.8%. In addition, the growth in the assay on SK-MEL-28 melanoma was 104%.

On to `O=C(/C=C/c1ccccc1)C(Br)C(Br)c1ccccc1` (configuration not stated), for which the growth is -21.3% (active) in the assay on DU-145 prostate; 1.4% (active) in the assay on K-562 leukemia; -54.3% (active) in the assay on MALME-3M melanoma; 27.7% with MDA-MB-231 breast; -79.9% (active) in the assay with RXF 393 renal; 13.9% in the assay with SF-268 CNS. The growth is -33.1% (active) with SF-539 CNS; 22.8% in the assay on UACC-257 melanoma; 17.2% in the assay on M14 melanoma; -32.7% (active) in the assay with HCT-15 colon; -53.5% (active) with HT29 colon; 80.1% in the assay with SNB-75 CNS. For the same molecule, the growth in the assay with SNB-19 CNS is 73.5%; with U251 CNS, 42.9%; with PC-3 prostate it was 4.21% (active); in the assay on SK-MEL-5 melanoma, 38.9%; in the assay with UACC-62 melanoma it was 5.9% (active); in the assay with LOX IMVI melanoma, -68.6% (active). For the same molecule, the growth in the assay with SK-MEL-28 melanoma was 11.1%.

Consider `N#CC1=C(N)Oc2nc[nH]c(=O)c2C1c1cccs1` (configuration not stated), for which the growth in the assay with DU-145 prostate was 107%; with K-562 leukemia it was 104%; in the assay with MALME-3M melanoma it was 112%; with MDA-MB-231 breast, 106%; in the assay with RXF 393 renal, 97.8%; in the assay with SF-268 CNS it was 108%. For the same molecule, the growth is 101% in the assay with SF-539 CNS; 98.4% in the assay on UACC-257 melanoma; 111% in the assay on M14 melanoma; 99.8% in the assay on HCT-15 colon; 99% in the assay on HT29 colon; 92.6% in the assay with SNB-75 CNS. In addition, the growth in the assay with SNB-19 CNS is 104%; in the assay on U251 CNS, 96.3%; in the assay on PC-3 prostate, 97.9%; with SK-MEL-5 melanoma, 102%; in the assay with UACC-62 melanoma it was 104%; in the assay on LOX IMVI melanoma it was 100%. Also, the growth in the assay with SK-MEL-28 melanoma is 102%.

`CN(CCO)c1ccc(N2Cc3ccccc3OC3=C2C(=O)c2c(O)ccc(O)c2C3=O)cn1`: the growth in the assay with DU-145 prostate is -98.8% (active); in the assay with K-562 leukemia, -1.58% (active); in the assay on MALME-3M melanoma, -86.1% (active); in the assay on MDA-MB-231 breast it was -90.2% (active); in the assay with RXF 393 renal, -96.6% (active); in the assay on SF-268 CNS, -59.7% (active). For the same molecule, the growth is -68.9% (active) in the assay with SF-539 CNS; -91.6% (active) in the assay on UACC-257 melanoma; -89% (active) with M14 melanoma; -83.6% (active) in the assay with HCT-15 colon; -49% (active) in the assay on HT29 colon; -13.7% (active) in the assay on SNB-75 CNS. The growth in the assay on SNB-19 CNS was 6.43% (active); in the assay with U251 CNS, -24.8% (active); with PC-3 prostate it was -14.8% (active); in the assay with SK-MEL-5 melanoma it was -94.9% (active); with UACC-62 melanoma, -88.3% (active); in the assay on LOX IMVI melanoma it was -86.6% (active). Besides, in the assay on SK-MEL-28 melanoma, the growth is -83.4% (active).

The record behind these values is PubChem BioAssay (NCI).
